This is a sample that favours compounds with a hit; in the whole collection about 9.6% have one here.
Lmaj promast: inhibitors of Leishmania major promastigote growth; AID 1063; 200,000 tested, 9% active; inhibition, % at 10 µM; Leishmania major promastigotes, resazurin fluorescence viability; in the data active means inhibition above about 50%;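 further: promastigotes grown with compound for 44 hours at 28 °C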
HCT116 bCat-KO: beta-catenin-lacking colon tumor cell growth suppression | HCT116 beta-catenin knockout viability, CellTiter-Glo, 60 h; hits give low values | AID 818 | 140,000 tested, 1.5% active | viability, % at 10 µM;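 active means viability at or under a set limit, the compound median less 4 SD, cut at about 6% in these data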
HCT116 PTEN-null: PTEN-deleted cell growth suppression; HCT116 PTEN-null viability, CellTiter-Glo, 60 h; hits give low values; viability, % at 10 µM; 140,000 tested, 1.2% active; AID 827;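 active means viability at or below a set limit, 4 SD under the median of all tested compounds, cut at about 3.7% in these data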;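 further: PTEN knockout HCT116 line with beta catenin targeted HCT116 as companion control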
Autophagy HCS: alters autophagy in cells; MEF GFP-LC3 puncta imaging; test concentration mostly 10 µM; 190,000 tested, 0.98% active; calls only at 10 µM (by protocol);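 active means percentage of spot-positive cells more than 3 SD above its plate mean, without a fluorescence outlier flag or 80% toxicity; inconclusive means no clear call, values can overlap the other calls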
Ins promoter up: MIN6 insulin promoter up-regulation. MIN6 insulin promoter-GFP reporter, high-content imaging; hits give high values. z-score at 5 µM. 190,000 tested, 0.3% active;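 active means z-score above 3 at 5 µM with at least 500 cells counted in the well; inconclusive means wells under 500 cells, flagged as cytotoxic or low count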
Insulin prom inh: TRM-6 insulin promoter activity inhibition; TRM-6 cells (human fetal islet line), insulin promoter-eGFP reporter, imaging; reporter expression induced with tamoxifen; inhibition, % at 2 µM; 130,000 tested, 0.9% active;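 active means inhibition above the mean plus 3 SD, with well images judged a real hit on visual review, cut at about 60% in these data, passing the limit was not always enough; inconclusive means inhibition over the cutoff but images rejected on review; inactive means inhibition not above the cutoff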
L major 1uM: blocks Leishmania major promastigote growth at 1 uM, repeat screen | shares compounds with Lmaj promast | L. major promastigote growth, resazurin fluorescence, 48 h | inhibition, % at 1 µM | 1,100 tested, 13% active;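 active means inhibition above about 50% in both repeat tests, limit read from the data; inconclusive means one repeat under the set limit, the other over it; inactive means both repeats under the set limit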
Each line names hits and unclear results; the compound was inactive in the other large screens (follow-up assays come after a bar, where shown); ! = not active in a repeat.

Cc1ccc(C(O)(COC(=O)C(C)C)COC(=O)C(C)C)c(O)c1	Lmaj promast 60 (no result: HCT116 bCat-KO, HCT116 PTEN-null, Insulin prom inh) | L major 1uM inactive
COc1ccc(C2=NCC(CSc3nnc(-c4ccc5c(c4)OCO5)o3)S2)cc1 (configuration not stated)	Lmaj promast 88 | L major 1uM 91
Cn1cc(Br)c(C(=O)Nc2sc3c(c2C(N)=O)CCC3)n1	none
COc1ccccc1CNC(=O)CSc1ccccc1	none (no result: HCT116 bCat-KO, HCT116 PTEN-null)
O=[N+]([O-])c1ccc(-n2cnc3ccccc32)c([N+](=O)[O-])c1	Lmaj promast 100 (no result: HCT116 bCat-KO, HCT116 PTEN-null, Insulin prom inh) | L major 1uM inactive
CCOC(=O)c1ccccc1NC(=O)c1cc(S(=O)(=O)N2CCOCC2)ccc1F	none (no result: Ins promoter up)
COc1ccc(S(=O)(=O)Nc2ccc(C)cc2)cc1N(C)S(=O)(=O)c1ccc(Cl)cc1	Lmaj promast 99.2 (no result: Insulin prom inh) | L major 1uM inactive
O=C(Nc1cccc(Cl)c1Cl)c1ccc(-c2ccccc2)cc1	none (no result: Insulin prom inh)
CC12CCC(C(=O)N(CCCN3CCN(Cc4ccccc4)CC3)C1=O)C2(C)C (configuration not stated)	Lmaj promast 95 (no result: HCT116 bCat-KO, HCT116 PTEN-null, Ins promoter up) | L major 1uM 68
CCCCC(CC)C(=O)NCC(C)NC(=O)C(CC)CCCC (configuration not stated)	Lmaj promast 61 | L major 1uM inactive
CCOc1ccc(Oc2ccc(C(F)(F)F)cc2N)cc1	Lmaj promast 51 | L major 1uM inactive
O=C(Nc1ccc(Cl)cc1C(=O)NCCN1CCOCC1)c1ccco1	none
O=c1c2sc3nc(N4CCOCC4)c4c(c3c2ncn1CCc1ccccc1)CCCC4	Lmaj promast 74 | L major 1uM inactive
Cc1nc2c(C)cccc2c2c1CCN2c1ccccc1F	none (no result: Lmaj promast, HCT116 bCat-KO, HCT116 PTEN-null, Autophagy HCS, Insulin prom inh)
O=C(CN1CCN(Cc2ccccc2)CC1)c1ccc(Br)cc1	Lmaj promast 82 | L major 1uM inactive
O=C(Nc1ccccc1F)Nc1cc(S(=O)(=O)N2CCOCC2)ccc1N1CCCC1	none (no result: HCT116 bCat-KO, HCT116 PTEN-null)
COc1ccc2[nH]c3c(N4CC(C)OC(C)C4)ncnc3c2c1 (configuration not stated)	none
Cc1nc(S(=O)(=O)Nc2ccc3c(c2)OCCO3)cn1C	none (no result: Lmaj promast, HCT116 bCat-KO, HCT116 PTEN-null, Autophagy HCS, Insulin prom inh)
COc1ccc(CNc2ccc(C(=O)O)cc2)cc1	none
COc1ccc(-c2[nH]ncc2-c2cscn2)c(O)c1	none (no result: HCT116 bCat-KO, HCT116 PTEN-null, Insulin prom inh)
CCC(C#CCN1CCCCC1)(CC)OCCC#N	Lmaj promast 64.7 (no result: Ins promoter up) | L major 1uM inactive
O=C(NC1CC1)c1cccc(Nc2ccc(-c3ccc4c(c3)OCCO4)nn2)c1	Lmaj promast 50.4 | L major 1uM inactive
CC(=O)/C(=N/Nc1cccc(C)c1)N1CCOCC1	Lmaj promast 64 | L major 1uM inactive
COc1ccc(C(=O)COC(=O)c2ccccc2NS(=O)(=O)c2ccc(O)c([N+](=O)[O-])c2)cc1	none (no result: Lmaj promast, HCT116 bCat-KO, HCT116 PTEN-null, Autophagy HCS, Insulin prom inh)
NC(=S)Nn1c(CCC(=O)O)ccc1-c1ccccc1	Lmaj promast 65.9 | L major 1uM inactive
c1cncc(Nc2nc(-c3ccncc3)cs2)c1	none
COCc1nnc(NC(=O)CCCCCN2C(=O)c3ccccc3C2=O)s1	none
OCCNc1nc(Nc2ccc(O)cc2)nc2ccccc12	none (no result: Lmaj promast, HCT116 bCat-KO, HCT116 PTEN-null, Autophagy HCS, Insulin prom inh)
COc1ccc(-n2nnc3c(SCC(=O)Nc4ccccc4F)ncnc32)cc1	none (no result: HCT116 bCat-KO, HCT116 PTEN-null, Insulin prom inh)
COC(=O)c1cccc(NC(=O)c2ccc(S(=O)(=O)N3CCN(C)CC3)cc2)c1	none
CC(NCCOCCOc1ccccc1)c1ccccc1 (configuration not stated)	none (no result: Ins promoter up, Insulin prom inh)
COc1ccc(Cl)cc1N(CC(=O)Nc1ccc2c(c1)OCO2)S(C)(=O)=O	none (no result: Insulin prom inh)
CC(C)(C)c1ccc(C(=O)N2CCC(=O)N(C(COCc3ccccc3)Cc3ccccc3)CC2)cc1 (configuration not stated)	Lmaj promast 51.7 | L major 1uM inactive
COc1ccc(/C=C/C(=O)O)cc1S(=O)(=O)N1CCc2ccccc2C1	none (no result: HCT116 bCat-KO, HCT116 PTEN-null, Insulin prom inh)
Cc1ccc(-n2cc(CN(C)CCc3cn[nH]c3)c(-c3cccc(C)c3)n2)cc1	Lmaj promast 64.7 (no result: HCT116 bCat-KO, HCT116 PTEN-null, Insulin prom inh) | L major 1uM inactive
O=C(NCCN1CCOCC1)c1ccc2c(c1)N(Cc1ccccc1F)C(=O)CS2	none
CCCCCCCc1nn2c(=O)cc(O)nc2s1	none (no result: Insulin prom inh)
CCCCc1c(C)nn(-c2nnc3c4ccccc4n(C)c3n2)c1C	Lmaj promast 87 | L major 1uM inactive
C=CCOc1nc(N2CCCC2)nc(N2CCCC2)n1	Lmaj promast 96.3 | L major 1uM inactive
Cc1c2c(nc3ccccc13)CCC(C(C)(C)C)C2 (configuration not stated)	none (no result: HCT116 bCat-KO, HCT116 PTEN-null)
COc1ccc(O)c(CNn2c(-c3ccc(Br)cc3)nc3ccccc3c2=O)c1	none (no result: HCT116 bCat-KO, HCT116 PTEN-null)
C=CC[N+](C)(C)CCCNC(=O)/C=N/O	Lmaj promast 73 | L major 1uM inactive
COc1cc(OC)cc(C(=O)NCc2cc(C)nc3ccccc23)c1	none (no result: HCT116 bCat-KO, HCT116 PTEN-null)
COc1ccc(-c2cc3nc(-c4ccccc4)cc(N4CCC5(CC4)OCCO5)n3n2)cc1	Lmaj promast 80 (no result: Insulin prom inh) | L major 1uM inactive
Cc1cc(C)c(C(=O)CSC2=NC(N)=C(C#N)C3(CCCCC3)C2C(N)=O)cc1C (configuration not stated)	Lmaj promast 63.8 (no result: Ins promoter up) | L major 1uM inactive
CC(c1cc2ccccc2s1)N(O)C(N)=O (configuration not stated)	none (no result: Lmaj promast, HCT116 bCat-KO, HCT116 PTEN-null, Autophagy HCS, Insulin prom inh)
O=C(O)CC1S/C(=N/N=C/C=C/c2ccccc2)NC1=O (configuration not stated)	Lmaj promast 53.5! | L major 1uM inactive
Cc1ccc2cccc(Oc3ncnc4sc(C)c(C)c34)c2n1	Lmaj promast 90 | L major 1uM inactive
CCn1cc([N+](=O)[O-])c(C(=O)N2N=C(c3ccc(Cl)c(Cl)c3)CC2c2ccccc2O)n1 (configuration not stated)	none (no result: HCT116 bCat-KO, HCT116 PTEN-null)
Cc1ccc(NC(=O)N2CCCN(Cc3ccc(F)cc3)C2)cc1C	Lmaj promast 94.5 | L major 1uM 52.9
O=c1c2ccccc2nc2c3ccccc3c(NCCN3CCOCC3)nn12	Lmaj promast 100, HCT116 bCat-KO 1.9, HCT116 PTEN-null 2.5, Autophagy HCS active (no result: Ins promoter up) | L major 1uM inactive
O=C1CSC(c2cn(-c3ccccc3)nc2-c2cc3ccccc3oc2=O)N1Cc1ccccc1 (configuration not stated)	Lmaj promast 61 (no result: Ins promoter up) | L major 1uM inactive
C=CCSC(=C(C#N)C#N)c1cc2c([nH]1)CCCC2	Lmaj promast 100.4, HCT116 bCat-KO 2.6, HCT116 PTEN-null 1.9 | L major 1uM inactive
C=CCn1cccc(/C=C/C(=O)c2ccc(C(C)(C)C)cc2)c1=S	Lmaj promast 100.3, HCT116 bCat-KO 1.4, HCT116 PTEN-null 1.8 | L major 1uM 65.5

Assay outcomes deposited in PubChem BioAssay by several laboratories.
